Measurements: PubChem BioAssay
Several values for one entry are separate records, joined by “and”; a condition that tells them apart may be missing. Identical values can stand only once. Inconclusive results are not listed. Activity calls are given as the source filed them. Cut-off not given; nearly all actives show AC50 up to about 23 µM.

Experiment: growth inhibition of DIPG glioma cells, dose response, cell-based, SU-DIPG-XIII, MIPE5.0, CellTiter-Glo, qHTS (AID 1347064);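 further: cells exposed to compound for 48 hours before the viability read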
Conditions: SU-DIPG-XIII viability, CellTiter-Glo ATP luminescence

Row | SMILES | AC50
1 | CCCc1cc(C(=O)N[C@H](Cc2ccc(-c3cccc(OC(F)(F)F)c3)nc2)C(=O)N[C@@H]2CCNC2)sc1C | 16.6 µM (active)
2 | CCN(CC)CCNc1ccc(C)c2sc3ccccc3c(=O)c12 | 20.9 µM (active)
3 | COCCNCc1ccc(-c2cc3nccc(Oc4ccc(NC(=O)C5(C(=O)Nc6ccc(F)cc6)CC5)cc4F)c3s2)nc1 | 5.25 µM (active)
4 | Nc1nc(N)c2nc(-c3cccc(Cl)c3)c(N)nc2n1 | 9.34 µM (active)
5 | CCCCNc1ncc2c(-c3ccc(CN4CCN(C)CC4)cc3)cn(C3CCC(O)CC3)c2n1 (stereo not drawn) | 2.35 µM (active) and 1.86 µM (active)
6 | O=C(c1ccc(Nc2nc(C3CC3)cn3c(-c4cn[nH]c4)cnc23)c(F)c1)N1CCOCC1 | 5.9 µM (active)
7 | COc1cc(OC)cc(N2CCN(C(=O)Nc3nc4cc(F)ccc4nc3OC)CC2)c1 | 2.63 µM (active)
8 | Cn1nccc1Nc1nccc(-c2ccn([C@H](CO)c3ccc(Cl)c(F)c3)c(=O)c2)n1 | 10.5 µM (active)
9 | COc1ccc(-c2cc(C(O)C3CCCCN3)c3ccccc3n2)cc1 (stereo not drawn) | 16.6 µM (active)
10 | CCOC(=N)c1nc2ccc3ncnc(Nc4cc(F)c(F)cc4Cl)c3c2s1 | 16.6 µM (active)
11 | COc1cc(C(=O)O)ccc1NC(=O)[C@@H]1N[C@@H](CC(C)(C)C)[C@](C#N)(c2ccc(Cl)cc2F)[C@H]1c1cccc(Cl)c1F | 14.8 µM (active)
12 | O=C(NOCCO)c1cc(CN2OCCCC2=O)c(F)c(F)c1Nc1ccc(I)cc1F | 0.148 µM (active)
13 | CCc1nc(C(N)=O)c(Nc2ccc(N3CCC(N4CCN(C)CC4)CC3)c(OC)c2)nc1NC1CCOCC1 | 1.18 µM (active)
